Measured values published in the OligoGym collection.

What follows are sequences tested against FEZ1 (assay: pooled miR-30 sensor sort-seq; sequence = guide strand). Details: shRNA.
Note: reference of the scale not given here.

Row | Sequence | sensor-assay potency score (higher = more potent)
1 | TAGTCTTAAGAGTATAAGCTGT | -0.799
2 | TTGCTCAGTGACCTCCTGCAGC | -0.806
3 | TTCTCGTAAGGAATGACTGTGT | -0.149
4 | TTTATTTCAAAATTAGTCTTAA | -0.684
5 | TTGTCTGTCAGAGCATCCCAAA | -1.44
6 | TGAACCTCAATAAGCACCGTGA | -0.29
7 | TTTAAATACATGTCGGAGGTTA | 0.312
8 | ATGAACCATAGAAACACTGGGG | -0.474
9 | TCAAACTCCAGCTCGTCCCGGC | 0.386

These sequences were tested against FFAR2 in the same assay as above. Details: shRNA.

Row | Sequence | sensor-assay potency score (higher = more potent)
10 | TTCTCCTTGACCCACACCCCTG | -1.59
11 | TAGCAGGTAATTTCATTGCCAC | -0.783
12 | TCGGTGAAGTTCTCGTAGCAGG | -0.822
13 | TTTTTCTCTGGTGATACCCCAC | -0.286
14 | TCTCGTAGCAGGTAATTTCATT | -0.802
15 | TTGAGTGAACTGAACACCACGG | 0.516
16 | TAAGCCATGAGGATCAAGGAGC | -1.02
17 | TGAGTGAACTGAACACCACGGC | 0.269
18 | TTCATTGCCACTTCTGACCTGC | 0.752
19 | TAGATGCTGCTGTAGAAGCCAA | -0.865
20 | TCGTGTTCAAGTATTGAACGAT | -0.455
21 | TTATCGGTGAAGTTCTCGTAGC | -0.593
